Experimental data: the supplement of paper PMC7261846
Where a name gives a salt, the structure may show the parent alone. ± gives the uncertainty stated by the source.

Tested on: Candida albicans SNY425 biofilm
Assay: biofilm OD600 with compound plus antifungal (OD600 (absorbance)); higher = more biofilm remaining
[1] = assay detail: disruption of 24-h mature biofilm (compound + antifungal for a second 24 h)
[2] = assay detail: sustained inhibition (compound + antifungal during 90-min adherence and 24-h growth)

SMILES: CCOC(=O)[C@H](CCc1ccccc1)N[C@@H](C)C(=O)N1CCC[C@H]1C(=O)O [Enalapril] + OC(Cn1cncn1)(Cn1cncn1)c1ccc(F)cc1F [fluconazole] (first compound 12.5 µM)
- biofilm OD600 [1]: 0.258 ± 0.0055
- biofilm OD600 [2]: 0.157 ± 0.015

SMILES: CCC[C@@]1(CCc2ccccc2)CC(O)=C([C@H](CC)c2cccc(NS(=O)(=O)c3ccc(C(F)(F)F)cn3)c2)C(=O)O1 [tipranavir] + CC[C@H](C)C[C@H](C)CCCCCCCCC(=O)N[C@H]1C[C@@H](O)[C@@H](NCCN)NC(=O)[C@@H]2[C@@H](O)CCN2C(=O)[C@H]([C@H](O)CCN)NC(=O)[C@H]([C@H](O)[C@@H](O)c2ccc(O)cc2)NC(=O)[C@@H]2C[C@@H](O)CN2C(=O)[C@H]([C@@H](C)O)NC1=O [caspofungin] (first compound 12.5 µM)
- biofilm OD600 [1]: 0.268 ± 0.011
- biofilm OD600 [2]: 0.192 ± 0.0071

SMILES: CCCC[C@@H](C=O)NC(=O)OC(C)(C)C + C[C@@H]1[C@H](O)[C@@H](C)/C=C/C=C/C=C/C=C/C=C/C=C/C=C/[C@H](O[C@@H]2O[C@H](C)[C@@H](O)[C@H](N)[C@@H]2O)C[C@@H]2O[C@](O)(C[C@@H](O)C[C@@H](O)[C@H](O)CC[C@@H](O)C[C@@H](O)CC(=O)O[C@H]1C)C[C@H](O)[C@H]2C(=O)O [amphotericin B] (first compound 12.5 µM)
- biofilm OD600 [1]: 0.259 ± 0.011
- biofilm OD600 [2]: 0.188 ± 0.0076

SMILES: CC(C)C[C@@H](C=O)NC(=O)[C@H](CC(C)C)NC(=O)[C@H](CC(C)C)NC(=O)OCc1ccccc1 + C[C@@H]1[C@H](O)[C@@H](C)/C=C/C=C/C=C/C=C/C=C/C=C/C=C/[C@H](O[C@@H]2O[C@H](C)[C@@H](O)[C@H](N)[C@@H]2O)C[C@@H]2O[C@](O)(C[C@@H](O)C[C@@H](O)[C@H](O)CC[C@@H](O)C[C@@H](O)CC(=O)O[C@H]1C)C[C@H](O)[C@H]2C(=O)O [amphotericin B] (first compound 12.5 µM)
- biofilm OD600 [1]: 0.29 ± 0.0045
- biofilm OD600 [2]: 0.209 ± 0.017

SMILES: CCCCC[C@H](CC(=O)NO)C(=O)N[C@H](C(=O)N1CCC[C@H]1CO)C(C)C [Actinonin] + OC(Cn1cncn1)(Cn1cncn1)c1ccc(F)cc1F [fluconazole] (first compound 12.5 µM)
- biofilm OD600 [1]: 0.267 ± 0.0099
- biofilm OD600 [2]: 0.145 ± 0.0085

SMILES: C[C@H](NC(=O)[C@@H]1CCCN1C(=O)[C@@H]1CCCN1C(=O)[C@@H](O)[C@H](N)Cc1ccccc1)C(N)=O [Apstatin] + CC[C@H](C)C[C@H](C)CCCCCCCCC(=O)N[C@H]1C[C@@H](O)[C@@H](NCCN)NC(=O)[C@@H]2[C@@H](O)CCN2C(=O)[C@H]([C@H](O)CCN)NC(=O)[C@H]([C@H](O)[C@@H](O)c2ccc(O)cc2)NC(=O)[C@@H]2C[C@@H](O)CN2C(=O)[C@H]([C@@H](C)O)NC1=O [caspofungin] (first compound 12.5 µM)
- biofilm OD600 [1]: 0.292 ± 0.0095
- biofilm OD600 [2]: 0.185 ± 0.0079

SMILES: CC(C)C[C@H](NC(=O)[C@@H](O)[C@H](N)Cc1ccccc1)C(=O)O [Bestatin·HCl] + CC[C@H](C)C[C@H](C)CCCCCCCCC(=O)N[C@H]1C[C@@H](O)[C@@H](NCCN)NC(=O)[C@@H]2[C@@H](O)CCN2C(=O)[C@H]([C@H](O)CCN)NC(=O)[C@H]([C@H](O)[C@@H](O)c2ccc(O)cc2)NC(=O)[C@@H]2C[C@@H](O)CN2C(=O)[C@H]([C@@H](C)O)NC1=O [caspofungin] (first compound 12.5 µM)
- biofilm OD600 [1]: 0.283 ± 0.013
- biofilm OD600 [2]: 0.187 ± 0.0098

SMILES: CO[C@@H]1[C@H](OC(=O)/C=C/C=C/C=C/C=C/C(=O)O)CC[C@]2(CO2)[C@H]1[C@@]1(C)O[C@@H]1CC=C(C)C [Fumagillin] + C[C@@H]1[C@H](O)[C@@H](C)/C=C/C=C/C=C/C=C/C=C/C=C/C=C/[C@H](O[C@@H]2O[C@H](C)[C@@H](O)[C@H](N)[C@@H]2O)C[C@@H]2O[C@](O)(C[C@@H](O)C[C@@H](O)[C@H](O)CC[C@@H](O)C[C@@H](O)CC(=O)O[C@H]1C)C[C@H](O)[C@H]2C(=O)O [amphotericin B] (first compound 12.5 µM)
- biofilm OD600 [1]: 0.264 ± 0.0097
- biofilm OD600 [2]: 0.185 ± 0.0052

SMILES: CC1CNc2c(cccc2S(=O)(=O)N[C@@H](CCCNC(=N)N)C(=O)N2CC[C@@H](C)C[C@@H]2C(=O)O)C1 (stereo partly drawn) [Argatroban] + OC(Cn1cncn1)(Cn1cncn1)c1ccc(F)cc1F [fluconazole] (first compound 12.5 µM)
- biofilm OD600 [1]: 0.286 ± 0.011
- biofilm OD600 [2]: 0.113 ± 0.0066

SMILES: O=c1oc(Cl)c(Cl)c2ccccc12 [3,4-Dichloroisocoumarin] + CC[C@H](C)C[C@H](C)CCCCCCCCC(=O)N[C@H]1C[C@@H](O)[C@@H](NCCN)NC(=O)[C@@H]2[C@@H](O)CCN2C(=O)[C@H]([C@H](O)CCN)NC(=O)[C@H]([C@H](O)[C@@H](O)c2ccc(O)cc2)NC(=O)[C@@H]2C[C@@H](O)CN2C(=O)[C@H]([C@@H](C)O)NC1=O [caspofungin] (first compound 12.5 µM)
- biofilm OD600 [1]: 0.246 ± 0.014
- biofilm OD600 [2]: 0.21 ± 0.014

SMILES: CC(C)C[C@H](NP(=O)(O)O[C@@H]1O[C@@H](C)[C@H](O)[C@@H](O)[C@H]1O)C(=O)N[C@@H](Cc1c[nH]c2ccccc12)C(=O)O [Phosphoramidon] + CC[C@H](C)C[C@H](C)CCCCCCCCC(=O)N[C@H]1C[C@@H](O)[C@@H](NCCN)NC(=O)[C@@H]2[C@@H](O)CCN2C(=O)[C@H]([C@H](O)CCN)NC(=O)[C@H]([C@H](O)[C@@H](O)c2ccc(O)cc2)NC(=O)[C@@H]2C[C@@H](O)CN2C(=O)[C@H]([C@@H](C)O)NC1=O [caspofungin] (first compound 12.5 µM)
- biofilm OD600 [1]: 0.273 ± 0.012
- biofilm OD600 [2]: 0.191 ± 0.013

SMILES: COC(=O)N[C@H](C(=O)N[C@@H](Cc1ccccc1)[C@@H](O)CN(Cc1ccc(-c2ccccn2)cc1)NC(=O)[C@@H](NC(=O)OC)C(C)(C)C)C(C)(C)C [atazanavir] + C[C@@H]1[C@H](O)[C@@H](C)/C=C/C=C/C=C/C=C/C=C/C=C/C=C/[C@H](O[C@@H]2O[C@H](C)[C@@H](O)[C@H](N)[C@@H]2O)C[C@@H]2O[C@](O)(C[C@@H](O)C[C@@H](O)[C@H](O)CC[C@@H](O)C[C@@H](O)CC(=O)O[C@H]1C)C[C@H](O)[C@H]2C(=O)O [amphotericin B] (first compound 12.5 µM)
- biofilm OD600 [1]: 0.286 ± 0.013
- biofilm OD600 [2]: 0.213 ± 0.0068

SMILES: CSCCC(C=O)NC(=O)C(CC(C)C)NC(=O)[C@H](CC(C)C)NC(C)=O (stereo partly drawn) [Calpain Inhibitor II (ALLM)] + C[C@@H]1[C@H](O)[C@@H](C)/C=C/C=C/C=C/C=C/C=C/C=C/C=C/[C@H](O[C@@H]2O[C@H](C)[C@@H](O)[C@H](N)[C@@H]2O)C[C@@H]2O[C@](O)(C[C@@H](O)C[C@@H](O)[C@H](O)CC[C@@H](O)C[C@@H](O)CC(=O)O[C@H]1C)C[C@H](O)[C@H]2C(=O)O [amphotericin B] (first compound 12.5 µM)
- biofilm OD600 [1]: 0.247 ± 0.0052
- biofilm OD600 [2]: 0.193 ± 0.0094

SMILES: CC(C)C[C@H](NC(=O)[C@H]1O[C@@H]1C(=O)O)C(=O)NCCCCN=C(N)N + CC[C@H](C)C[C@H](C)CCCCCCCCC(=O)N[C@H]1C[C@@H](O)[C@@H](NCCN)NC(=O)[C@@H]2[C@@H](O)CCN2C(=O)[C@H]([C@H](O)CCN)NC(=O)[C@H]([C@H](O)[C@@H](O)c2ccc(O)cc2)NC(=O)[C@@H]2C[C@@H](O)CN2C(=O)[C@H]([C@@H](C)O)NC1=O [caspofungin] (first compound 12.5 µM)
- biofilm OD600 [1]: 0.261 ± 0.01
- biofilm OD600 [2]: 0.18 ± 0.008

SMILES: CC1(C)C[C@@H]1C(=O)N/C(=C\CCCCSC[C@H](N)C(=O)O)C(=O)O [Cilastatin] + OC(Cn1cncn1)(Cn1cncn1)c1ccc(F)cc1F [fluconazole] (first compound 12.5 µM)
- biofilm OD600 [1]: 0.271 ± 0.011
- biofilm OD600 [2]: 0.162 ± 0.012

SMILES: COC(=O)C[C@H](NC(=O)[C@H](C)NC(=O)[C@@H](NC(=O)OCc1ccccc1)C(C)C)C(=O)CF + CC[C@H](C)C[C@H](C)CCCCCCCCC(=O)N[C@H]1C[C@@H](O)[C@@H](NCCN)NC(=O)[C@@H]2[C@@H](O)CCN2C(=O)[C@H]([C@H](O)CCN)NC(=O)[C@H]([C@H](O)[C@@H](O)c2ccc(O)cc2)NC(=O)[C@@H]2C[C@@H](O)CN2C(=O)[C@H]([C@@H](C)O)NC1=O [caspofungin] (first compound 12.5 µM)
- biofilm OD600 [1]: 0.296 ± 0.011
- biofilm OD600 [2]: 0.177 ± 0.0034

SMILES: CC(C)CCNC(=O)[C@H](CC(C)C)NC(=O)[C@H]1O[C@@H]1C(=O)O + C[C@@H]1[C@H](O)[C@@H](C)/C=C/C=C/C=C/C=C/C=C/C=C/C=C/[C@H](O[C@@H]2O[C@H](C)[C@@H](O)[C@H](N)[C@@H]2O)C[C@@H]2O[C@](O)(C[C@@H](O)C[C@@H](O)[C@H](O)CC[C@@H](O)C[C@@H](O)CC(=O)O[C@H]1C)C[C@H](O)[C@H]2C(=O)O [amphotericin B] (first compound 12.5 µM)
- biofilm OD600 [1]: 0.27 ± 0.0079
- biofilm OD600 [2]: 0.21 ± 0.0074

SMILES: O=C(NCCCCN1CCOCC1)c1cc2ccccc2o1 + C[C@@H]1[C@H](O)[C@@H](C)/C=C/C=C/C=C/C=C/C=C/C=C/C=C/[C@H](O[C@@H]2O[C@H](C)[C@@H](O)[C@H](N)[C@@H]2O)C[C@@H]2O[C@](O)(C[C@@H](O)C[C@@H](O)[C@H](O)CC[C@@H](O)C[C@@H](O)CC(=O)O[C@H]1C)C[C@H](O)[C@H]2C(=O)O [amphotericin B] (first compound 12.5 µM)
- biofilm OD600 [1]: 0.262 ± 0.0087
- biofilm OD600 [2]: 0.216 ± 0.013

SMILES: CC(C)(C)NC(=O)[C@@H]1C[C@@H]2CCCC[C@@H]2CN1C[C@@H](O)[C@H](Cc1ccccc1)NC(=O)[C@H](CC(N)=O)NC(=O)c1ccc2ccccc2n1 [saquinavir] + OC(Cn1cncn1)(Cn1cncn1)c1ccc(F)cc1F [fluconazole] (first compound 12.5 µM)
- biofilm OD600 [1]: 0.255 ± 0.0074
- biofilm OD600 [2]: 0.112 ± 0.009
